The values below come from PubChem BioAssay (Tox21).

Records with an inconclusive call do not appear. Active and inactive are the calls of the source. Calls follow the shape of the full dose curve.
% is scaled to controls: 0 for no effect and ±100 for the full control effect.

This experiment can be described thus: qHTS assay for small molecules that induce genotoxicity in human embryonic kidney cells expressing luciferase-tagged ATAD5 - cell viability (AID 651634). Also: nearly all actives have a fitted effect of over 25% in size. The conditions noted are these: HEK293T ATAD5-luc cells viability, CellTiter-Fluor, 15.5 h; series mostly up to 83.3 µM; activity, negative = cytotoxicity: at the top concentration. The source says: National Center for Advancing Translational Sciences [NCATS]
NIH Chemical Genomics Center [NCGC]
U.S. Environmental Protection Agency [EPA]
National Institutes of Environmental Health Sciences [NIEHS]
National Toxicology Program [NTP]
U.S. Food and Drug Administration [FDA]
Enhanced Level of Genome Instability Gene 1 (ELG1; human ATAD5) protein levels increase in response to various types of DNA damage. Using a luciferase reporter-gene tagged with ElG1, a cell-based assay [developed by Kyungjae Myung, NHGRI, NIH] was used to measure the induction of ATAD5 in human embryonic kidney cells (HEK293T). So, increase in luciferase activity can be used to identify the compounds that cause genetic stress. In addition to genotoxicity, these cells were also used to test for cytotoxicity by measuring the protease activity within live cells.
Tox21 Assay Protocol Summary:
For cytotoxicity screening, 2,000 cells in 5 uL/well were dispensed into white, solid-bottom 1536-well plates using a Multidrop Combi (Thermo Scientific) dispenser. Following transfer of 23 nL compound or DMSO vehicle by a pin tool, the plates were incubated 15.5 hr at 37C and 5% CO2. 1 ul CellTiter-Fluor reagent (Promega, Madison, WI) was then added to each plate and following 30 min incubation at 37C, fluorescence intensity was quantified on a ViewLux CCD-based plate reader.
For orientation: In qHTS, concentration-response curves come from the screen itself.
On to `CCOP(=S)(OCC)SCCSCC`, for which the outcome was inactive.

For `OC(O)C(Cl)(Cl)Cl`, the outcome was inactive.

With `CCN(CC)CCO`, the result was inactive.

Regarding `CC(C)NC(=O)N1CC(=O)N(c2cc(Cl)cc(Cl)c2)C1=O`, the compound was classed as inactive.

For `c1ccc(OP(Oc2ccccc2)Oc2ccccc2)cc1`, the result was inactive.

For `COP(N)(=O)SC` (stereo not given), the call was inactive.

As to `COc1ccc2c3c1O[C@H]1[C@@H](O)C=C[C@H]4[C@@H](C2)N(C)CC[C@@]341`, the call was inactive.

In the case of `Clc1ccc(Cl)cc1`, the outcome was inactive.

Turning to `CCC[N+](=O)[O-]`, the compound was classed as inactive.

As to `CCOP(OCC)OCC`, the compound was called inactive.

For `O=c1n(Cl)c(=O)n(Cl)c(=O)n1Cl`, the call was inactive.

`Cc1ccc([N+](=O)[O-])cc1C`: the compound was called inactive.

As for `O=C(O)c1ccccn1`, the outcome was inactive.

Consider `NCCc1ccc(O)cc1`, for which the call was inactive.

Turning to `O=NN1CCCC1`, the compound was classed as inactive.

On to `CCC(C)(CC)c1cc(NC(=O)c2c(OC)cccc2OC)on1`, for which the call was inactive.

Turning to `C=C(C)CCl`, the result was inactive.

On to `CC(C)=C[C@@H]1[C@@H](C(=O)OCc2coc(Cc3ccccc3)c2)C1(C)C`, for which the compound was classed as inactive.

For the compound `C1CC2OC2CC1C1CO1` (stereo not given), the result was inactive.

As to `Cn1cc(-c2ccccc2)c(=O)c(-c2cccc(C(F)(F)F)c2)c1`, the outcome was inactive.

As for `CCc1cccc(C)c1N(C(=O)CCl)C(C)COC` (stereo not given), the call was inactive.

Regarding `COCCl`, the call was inactive.

On to `Cc1ccccc1O`, for which the outcome was inactive.

In the case of `CN=C=S`, the call was inactive.

In the case of `O=c1ccc(=O)[nH][nH]1`, the compound was called inactive.

In the case of `c1cc2c3c(cccc3c1)CC2`, the call was inactive.

On to `O=S(=O)(c1ccc(O)cc1)c1ccc(O)cc1`, for which the compound was classed as inactive.

For `C=CCO`, the compound was classed as inactive.

Consider `ClCCBr`, for which the “activity, negative = cytotoxicity” value was 10% (inactive).

As for `CCCCCCCCCl`, the compound was called inactive.

Consider `Cc1ccc(N)cc1N`, for which the compound was called inactive.

With `c1ccc(-c2ccccc2)cc1`, the compound was called inactive.

On to `CCC[CH2][Sn]([Cl])([Cl])[Cl]`, for which the compound was classed as inactive.

As for `CC(C)OC(=O)Nc1ccccc1`, the compound was classed as inactive.

Take `CC(Oc1ccc(Cl)cc1Cl)C(=O)O` (stereo not given): the call was inactive.

With `O=[N+]([O-])c1ccccc1`, the outcome was inactive.

`[N-]=[N+]=[N-]`: the result was inactive.

As to `CC(C#N)CCC#N` (stereo not given), the outcome was inactive.

Turning to `Oc1ccccc1Cl`, the call was inactive.

Consider `CCN(CC)c1ccccc1`, for which the result was inactive.
